# Measured values reported in ChEMBL document CHEMBL3988442, “University of Dundee, Small-Polar-MMV Screening Library” (2021).
# The whole screen tested about 69,000 compounds, of which about 950 (1.4%) showed an effect of 50% or more. Many of the other results were omitted from the sample, so strong results are more common in it than they were.
# Tested on: Mycobacterium tuberculosis
# Assay: Cornell M. t heat shock assay; also: in the data most compounds retested in dose-response had high values
# Type: functional, organism-based
# Design: dose or concentration left out as unconfirmed
row,SMILES,Percent Effect [%]
1,CCc1cc2cc(OC)c(OC)cc2nc1SCCN1CCCCC1.Cl,-12.6
2,CN(C)C(=O)N1CCN(c2ccc3ccc(C(=O)NC4CC4)cn23)CC1,-6.605
3,O=C(O)C(F)(F)F.c1cnc(NCc2nnn3c2CN(Cc2ccsc2)CCC3)nc1,-34.33
4,Cn1c2ncccc2c(=O)n1CC(=O)NCCC1=CCCCC1,-2.25
5,N#Cc1cccc(CN2C[C@@H]3CN(c4ncccn4)C[C@@H]3C2)c1.O=C(O)C(F)(F)F,29.7
6,Cc1ccc(C2(O)CCN(Cc3nc(C)n4ccccc34)CC2)nc1,43.96
7,Cc1cccc(N2CC[C@@H]3CN(C(=O)c4ccco4)CCO[C@@H]3C2)n1.O=C(O)C(F)(F)F,6.087
8,CN(C)C(=O)CO[C@H]1CN(Cc2ccsc2)[C@@H]2COC[C@H]12.O=C(O)C(F)(F)F,37.89
9,COc1cccc(-c2nc(CNCc3cccnc3)cs2)c1,-18.41
10,Cc1noc(C)c1C(=O)N1C[C@@H]2COC[C@]2(COc2ccccn2)C1.O=C(O)C(F)(F)F,-29.95
11,CN(Cc1cc2cc(F)ccc2[nH]1)c1cc(C2CCCNC2)ncn1 (centres undefined),27.99
12,CCOCC1CN(CC2CCC2)Cc2nnn(CC3CC3)c21 (centres undefined),57.51
13,CN(C)CCOCC1CN(Cc2cccs2)Cc2ccnn2C1.O=C(O)C(F)(F)F.O=C(O)C(F)(F)F.O=C(O)C(F)(F)F (centres undefined),-22.31
14,Cn1nc(C2CCCN(C(=O)CO)C2)cc1O (centres undefined),54.18
15,Cc1noc(C2CCN(C(=O)CCNc3ncccn3)CC2)n1,13.08
16,O=C(c1cc[nH]n1)N1CCc2ncnc(NCc3ccccn3)c2CC1,-1.441
17,CCOc1ccc(CN2CCc3nc4ccsc4c(=O)n3CC2)cc1.Cl,16.23
18,Cc1cnn(CC2CN(Cc3nc4ccccc4c(=O)[nH]3)CCO2)c1 (centres undefined),8.669
19,CCOCC1c2c(ncn2C)CCN1C(=O)c1ccoc1 (centres undefined),35.15
20,Cc1n[nH]c(C(=O)NCc2ccnc(OCC(F)(F)F)c2)c1Br,65.15
21,CC(C)C1Nc2ccccc2C(=O)N1CC(=O)Nc1nc2c(s1)CCC2 (centres undefined),-0.3209
22,Cc1ccc(CNC(CN2CCN(C)CC2)c2ccccc2)cc1C (centres undefined),7.265
23,Cc1ccc(N2CCO[C@H]3CN(Cc4nccs4)C[C@H]32)nn1.O=C(O)C(F)(F)F.O=C(O)C(F)(F)F,-20.26

row,SMILES,Percent Effect [%]
1,CCOC(=O)N1CCN(C(=O)c2cc(-c3ccccc3F)on2)CC1,9.54
2,Cc1noc([C@@H]2C[C@H](NC(=O)Nc3ccccc3)CN2C)n1,-29.39
3,Cc1nn(C(C)C)c(C)c1NC(=O)c1ccccc1,-7.424
4,CC1=C(C#N)C(=O)NC(=O)/C1=C\c1c(C)nn(-c2ccc(Cl)cc2)c1O,-14.1
5,c1cnn(CC2CCCCN2c2ncnc3ccsc23)c1 (centres undefined),-40.74
6,COCC(=O)NCc1cc(=O)n2c(n1)CN(CC1CC1)CCC2.O=C(O)C(F)(F)F,0.2802
7,Cn1cc(-c2csc(N3CCSCC3)n2)cn1,7.511
8,Cc1nnc(N2CCCC3(CN(Cc4cnn(C)c4)CCO3)C2)o1.O=C(O)C(F)(F)F.O=C(O)C(F)(F)F (centres undefined),-20.31
9,CCN(CC)C1CCN(C(=O)c2cc3cc(C)cc(C)c3nc2C)CC1.Cl,6.865
10,Br.O=C(CN(C1=NCCCC1)c1ccccc1)c1ccccc1,-38.94
11,CC1(c2ccccc2)CCCN(Cc2cncn2C2CC2)C1 (centres undefined),105.6
12,COCCN(C)c1ccc(NCc2cccnc2)nc1,21.66
13,Cc1cccc(N2CCc3ncc(CNS(C)(=O)=O)n3CC2)n1.O=C(O)C(F)(F)F,-36.69
14,COc1ccc2[nH]cc(C(=O)CNc3nc(C)cs3)c2c1.I,4.496
15,O=c1[nH]c(CCN2CCCC2Cn2cccn2)nc2ccccc12 (centres undefined),50.72
16,COc1ccc(CNCc2ccnc(N3CCCC3)c2)c(OC)c1.Cl,15.53
17,COc1cccc(CC(=O)N2CC[C@@H]3[C@H](CC2)N(C)CCS3(=O)=O)c1.O=C(O)C(F)(F)F,5.677
18,CCOc1ccccc1C(N)CC(C)C (centres undefined),6.467
19,O=C(CN1CCc2ccccc21)Nc1ccc(OC(F)F)cc1,99.06
20,CN(C)c1ncc2c(c1C(=O)O)CCN(Cc1ccco1)C2.O=C(O)C(F)(F)F.O=C(O)C(F)(F)F,10.22
21,Cc1cnn(CC2CN(c3ncnc4ccsc34)CCO2)c1 (centres undefined),28.88
22,Cc1ccc(C2CCCN2S(=O)(=O)N(C)CCc2ccccn2)o1 (centres undefined),69.2
23,CN1C[C@H]2C[C@H](C(=O)Nc3cccnc3)[C@@H](C1)O2,-0.0821

row,SMILES,Percent Effect [%]
1,COCCN1CC2(CCOCC2)c2cc(NC(=O)C3CC=CC3)ccc21.O=C(O)C(F)(F)F,100.7
2,O=C(O)C(F)(F)F.O=C(c1cocn1)N1C[C@H]2CCC[C@@]2(COc2ccccn2)C1,21.2
3,COC(C(=O)NCc1c(C)nc2cc(=O)[nH]n2c1C)c1ccccc1 (centres undefined),5.148
4,CS(=O)(=O)N1CCN(c2ccnc(N3CCCCC3)n2)CC1,54.19
5,O=C1CCNc2ccccc2CN1Cc1ccco1,41.47
6,CC(=O)c1c(C)nn(CC(=O)Nc2ccc(Br)cc2)c1C,105.9
7,COc1ccc(CNC(=O)N2CCN(CC(O)C3CC3)CC2)cc1.Cl (centres undefined),14.41
8,CN(C)CC(=O)N1CCc2sc(C(=O)N3CCN(C)CC3)cc21,17.23
9,COc1cc(N2C[C@H](C(=O)NCC3CC3)[C@@H]3CCO[C@@H]3C2)ncn1.O=C(O)C(F)(F)F,-37.92
10,Cn1cnc(S(=O)(=O)N2CC3(CCN(CC4CC4)C3)C2)c1.O=C(O)C(F)(F)F.O=C(O)C(F)(F)F,2.143
11,O=C(NCc1ccccn1)c1cncc(C2CCCN2)n1 (centres undefined),2.609
12,Cc1nccn1CCCn1cncc1-c1ccc2c(c1)CC(C)N2C.Cl (centres undefined),48.58
13,CC(O)CN1CCC(CNCc2c[nH]nc2C(C)(C)C)CC1 (centres undefined),0.7064
14,CCn1cc(CN(C)S(=O)(=O)c2cnn(CC)c2C)c(C)n1,95.67
15,CCC1CN(C(=O)c2cccc(O)c2)CCC(=O)N1Cc1ccccc1 (centres undefined),3.275
16,O=C1C[C@H]2CC[C@@H](CN1)N2C(=O)CCCc1ccc(Cl)cc1,-2.57
17,CC(C)Nc1nc(N2CCCC2)nc2c1CN(S(C)(=O)=O)CC2,11
18,CCCN(CC(=O)N1CCNCC1)C(=O)c1cccc(Cl)c1.O=C(O)C(F)(F)F,0.5334
19,Cc1cnn(CC2CCCN2Cc2nccn2CC(F)(F)F)c1 (centres undefined),101.7
20,COc1ccc(CN2CC(=O)N(c3ccc(C)cc3)CC2C)cc1O (centres undefined),-4.116
21,Cc1cnn(CC2CCCN2Cc2noc(C)n2)c1 (centres undefined),-1.003
22,O=C(O)C(F)(F)F.O=C(O)C(F)(F)F.c1cc(COC[C@]23COC[C@H]2CN(CC2CCC2)C3)ccn1,-30
23,O=S1(=O)C[C@@H]2[C@H](C1)N(Cc1cc(Cl)cc(Cl)c1)CCN2CCO,-5.541

row,SMILES,Percent Effect [%]
1,Cc1nc(CO[C@@H]2CN(Cc3nccs3)[C@@H]3COC[C@@H]32)cs1.O=C(O)C(F)(F)F,-44.36
2,Cc1ccc(CN2CCC3(CC2)C(=O)N(C)c2ccccc23)s1.O=C(O)C(F)(F)F,67.96
3,COc1c(CNC(c2ccccc2)c2nccn2C)c(C)nn1C (centres undefined),-17.9
4,Cc1noc(NC(=O)c2ccc(C#N)cc2)n1,69.42
5,Cc1ccc2c(c1)CCC2NCc1c(C)nn(C)c1N1CCOCC1.Cl (centres undefined),-16.61
6,COCC1N(C(=O)c2ccco2)[C@H]2CC[C@]1(O)CC2 (some centres undefined),16.02
7,Cc1ccc(CNc2ccccc2-n2ccc(C)n2)nc1,73.74
8,Cc1cccc(CN2Cc3nccn3CC(CN3CCOCC3)C2)c1.O=C(O)C(F)(F)F.O=C(O)C(F)(F)F (centres undefined),-25.56
9,CC(=O)N1CCC[C@@H](NCc2cccc(F)c2)[C@@H]1c1ccc(C)s1.Cl,4.639
10,Cc1ccc(CN2Cc3ccccc3O[C@]3(CC[C@H](CO)CC3)C2)o1.Cl,-44.64
11,CC(C)CC(NCc1cscn1)c1ccccn1 (centres undefined),27.38
12,CC(C)COC(C)C(=O)NCCNS(C)(=O)=O (centres undefined),-20.75
13,O=C(Cc1ccsc1)N1C[C@@H]2CN(Cc3ccoc3)CCO[C@@H]2C1.O=C(O)C(F)(F)F,-1.836
14,CN(C)C(C(=O)N1CCSCC1)c1ccccc1F (centres undefined),7.911
15,CNC(=O)CN1CCCC12CCN(C(=O)c1ccsc1)CC2.O=C(O)C(F)(F)F,-20.96
16,COCc1nc(-c2ccnc(N3CCNCC3)n2)no1.Cl.Cl,24.05
17,CN(Cc1cncnc1)[C@H]1CN(C(=O)c2ccco2)[C@@H]2CCCO[C@@H]21,-2.729
18,CC(C)n1ccnc1CN1CCCN(C(=O)CC2CCCO2)CC1 (centres undefined),-7.243
19,CC(Cn1cccn1)NCc1nc(-c2ccccc2Cl)no1 (centres undefined),1.662
20,O=C(O)C(F)(F)F.O=C(O)C(F)(F)F.c1cncc(CN2CC[C@H]3O[C@@H](COCC4CCOCC4)CC[C@H]32)c1,-5.632
